# Assay results published in PubChem BioAssay (NCATS).
# Results filed as inconclusive are left out. Entries that show only a call come without a potency. Active and inactive are the calls of the source.
# System: not listed separately
# Assay: qHTS assay for small molecule antagonists of peroxisome proliferator-activated receptor delta signaling (AID 588535; active = well fitted inhibition curve with a large enough effect in the signal ratio, with a control signal flat, not every such curve was filed as active; the % refers to the signal ratio;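 for max response: cells co-treated with a PPAR-delta agonist as stimulator during compound exposure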)
# Settings: HEK293T PPARd-UAS-bla, beta-lactamase FRET ratio, 18 h; 460 nm channel
# How it was run: (§1)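 Cells were seeded at 4000 per well in assay medium containing 2% charcoal/dextran FBS and held 5 hrs at 37 C. Compounds were then added for 18 hrs. CCF4 substrate was applied for 2 hrs at room temperature before fluorescence reading.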
row,SMILES,max response
1,CCCC1COC(Cn2cncn2)(c2ccc(Cl)cc2Cl)O1 (centres undefined),10.7%
2,Cc1cnc(C2=NC(C)(C(C)C)C(=O)N2)c(C(=O)O)c1 (centres undefined),-1.47%
3,O=S(=O)(c1ccc(O)cc1)c1ccc(O)cc1,45.2%
4,CCOP(=O)(O)C(N)=O,57.5%
5,CCOc1nc(NC)nc(NC(=O)NS(=O)(=O)c2ccccc2C(=O)OC)n1,16.6%
6,NS(=O)(=O)C(F)(F)C(F)(F)C(F)(F)C(F)(F)C(F)(F)C(F)(F)C(F)(F)C(F)(F)F,101%
7,CCOP(=O)(SC(C)CC)SC(C)CC (centres undefined),-10.9%
8,C/C(=N\C(N)=O)N(C)Cc1ccc(Cl)nc1,39.3%
9,FC(F)(F)c1ccc(OCCCOc2c(Cl)cc(OCC=C(Cl)Cl)cc2Cl)nc1,-4.25%
10,Cc1ccccc1C(=O)Nc1cccc(OC(C)C)c1,10.6%
11,CCOC1Oc2ccc(OS(C)(=O)=O)cc2C1(C)C (centres undefined),-8.85%
12,Nc1ccc([N+](=O)[O-])cc1Cl,-22.4%
13,CCCCC(CC)C(=O)Cl (centres undefined),9%
14,CCNc1nc(NC(C)(C)C)nc(SC)n1,44.7%
15,CCOP(=O)(OCC)SCSCC,-57%
16,CCOP(=O)(OCC)SCSC(C)(C)C,5.82%
17,CNC(=O)Oc1ccc(N(C)C)c(C)c1,-23.4%
18,COC(=O)c1ccccc1CS(=O)(=O)NC(=O)Nc1nc(OC)cc(OC)n1,-1.25%
19,CCOP(=S)(OCC)Oc1cnc2ccccc2n1,6.57%
20,CCOP(=S)(S)OCC,11%
21,CCCCN(CC)C(=O)SCCC,5.34%
22,C=CC1(C)OC(=O)N(c2cc(Cl)cc(Cl)c2)C1=O (centres undefined),-9.9%

# Target: Peroxisome proliferator-activated receptor delta (Homo sapiens) (UniProt Q03181)
# Sequence (Q03181 whole entry, looked up): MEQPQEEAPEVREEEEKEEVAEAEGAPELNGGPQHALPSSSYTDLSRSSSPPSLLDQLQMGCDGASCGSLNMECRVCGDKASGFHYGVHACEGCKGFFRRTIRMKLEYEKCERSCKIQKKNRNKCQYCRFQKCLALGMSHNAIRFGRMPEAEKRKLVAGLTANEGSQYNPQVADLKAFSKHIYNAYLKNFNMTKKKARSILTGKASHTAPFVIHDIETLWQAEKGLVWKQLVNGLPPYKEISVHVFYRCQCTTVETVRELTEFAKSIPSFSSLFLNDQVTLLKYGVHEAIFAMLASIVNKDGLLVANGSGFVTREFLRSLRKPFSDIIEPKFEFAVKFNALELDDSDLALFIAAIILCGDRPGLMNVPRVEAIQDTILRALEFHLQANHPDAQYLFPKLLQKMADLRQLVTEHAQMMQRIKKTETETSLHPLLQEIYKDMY
# Assay: as above
# Settings: HEK293T PPARd-UAS-bla, beta-lactamase FRET ratio, 18 h; series mostly up to 76.7 µM
# How it was run: as §1
row,SMILES,Potency
1,CCCC1COC(Cn2cncn2)(c2ccc(Cl)cc2Cl)O1 (centres undefined),inactive
2,Cc1cnc(C2=NC(C)(C(C)C)C(=O)N2)c(C(=O)O)c1 (centres undefined),inactive
3,O=S(=O)(c1ccc(O)cc1)c1ccc(O)cc1,inactive
4,CCOc1nc(NC)nc(NC(=O)NS(=O)(=O)c2ccccc2C(=O)OC)n1,inactive
5,NS(=O)(=O)C(F)(F)C(F)(F)C(F)(F)C(F)(F)C(F)(F)C(F)(F)C(F)(F)C(F)(F)F,inactive
6,CCOP(=O)(SC(C)CC)SC(C)CC (centres undefined),inactive
7,C/C(=N\C(N)=O)N(C)Cc1ccc(Cl)nc1,inactive
8,FC(F)(F)c1ccc(OCCCOc2c(Cl)cc(OCC=C(Cl)Cl)cc2Cl)nc1,inactive
9,Cc1ccccc1C(=O)Nc1cccc(OC(C)C)c1,inactive
10,CCOC1Oc2ccc(OS(C)(=O)=O)cc2C1(C)C (centres undefined),inactive
11,Nc1ccc([N+](=O)[O-])cc1Cl,inactive
12,CCCCC(CC)C(=O)Cl (centres undefined),inactive
13,CCNc1nc(NC(C)(C)C)nc(SC)n1,inactive
14,CCOP(=O)(OCC)SCSCC,inactive
15,CNC(=O)Oc1ccc(N(C)C)c(C)c1,inactive
16,COC(=O)c1ccccc1CS(=O)(=O)NC(=O)Nc1nc(OC)cc(OC)n1,inactive
17,CCOP(=S)(OCC)Oc1cnc2ccccc2n1,inactive
18,CCOP(=S)(S)OCC,inactive
19,CCCCN(CC)C(=O)SCCC,inactive

# Target: Peroxisome proliferator-activated receptor gamma (Homo sapiens) (UniProt P37231)
# Sequence (P37231 whole entry, looked up): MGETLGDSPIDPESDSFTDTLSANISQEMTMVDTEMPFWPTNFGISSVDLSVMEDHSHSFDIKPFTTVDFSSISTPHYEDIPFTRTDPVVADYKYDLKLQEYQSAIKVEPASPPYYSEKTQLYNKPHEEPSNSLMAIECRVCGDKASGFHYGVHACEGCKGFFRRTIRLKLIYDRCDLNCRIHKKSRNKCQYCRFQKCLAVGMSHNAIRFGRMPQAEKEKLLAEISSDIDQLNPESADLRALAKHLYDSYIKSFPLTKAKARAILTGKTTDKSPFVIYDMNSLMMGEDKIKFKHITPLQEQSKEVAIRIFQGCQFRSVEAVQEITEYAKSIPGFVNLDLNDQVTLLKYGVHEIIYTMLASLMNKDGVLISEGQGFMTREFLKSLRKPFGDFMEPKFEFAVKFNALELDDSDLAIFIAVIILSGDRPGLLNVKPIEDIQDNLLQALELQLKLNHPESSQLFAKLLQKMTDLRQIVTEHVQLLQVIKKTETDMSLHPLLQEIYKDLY
# Assay: qHTS assay for small molecule agonists of peroxisome proliferator-activated receptor gamma signaling (AID 588536; active = well fitted curve in the direction sought with a large enough effect in the signal ratio, with a control signal flat, not every such curve was filed as active; the % refers to the signal ratio)
# Settings: HEK293 PPARg-UAS-bla, beta-lactamase ratio, 16 h; series mostly up to 76.7 µM
# How it was run: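 PPAR-gamma-UAS-bla HEK293 cells in medium with 1% charcoal/dextran-treated FBS were exposed to compounds for 16 h at 37 C. Beta-lactamase activity was read with CCF4 substrate (405 nm excitation, 460/530 nm emission).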
row,SMILES,Potency
1,C/C(=N\NC(=O)Nc1cc(F)cc(F)c1)c1ncccc1C(=O)O,inactive
2,Cc1cnc(C2=NC(C)(C(C)C)C(=O)N2)c(C(=O)O)c1 (centres undefined),inactive
3,O=S(=O)(c1ccc(O)cc1)c1ccc(O)cc1,inactive
4,CCOP(=O)(O)C(N)=O,inactive
5,CCOc1nc(NC)nc(NC(=O)NS(=O)(=O)c2ccccc2C(=O)OC)n1,inactive
6,COc1ccc(O)c(C(C)(C)C)c1,inactive
7,CCOP(=S)(OCC)SCC(=O)NC(C)C,inactive
8,Clc1ccc([C@]2(Cn3cncn3)C[C@@H](Br)CO2)c(Cl)c1,inactive
9,CCOP(=O)(SC(C)CC)SC(C)CC (centres undefined),inactive
10,CNC(=O)Oc1cccc2c1OC(C)(C)C2O (centres undefined),inactive
11,FC(F)(F)c1ccc(OCCCOc2c(Cl)cc(OCC=C(Cl)Cl)cc2Cl)nc1,inactive
12,CCOC1Oc2ccc(OS(C)(=O)=O)cc2C1(C)C (centres undefined),inactive
13,Nc1ccc([N+](=O)[O-])cc1Cl,inactive
14,CCCCC(CC)C(=O)Cl (centres undefined),inactive
15,CCNc1nc(NC(C)(C)C)nc(SC)n1,inactive
16,CCOP(=O)(OCC)SCSCC,inactive
17,CCOP(=O)(OCC)SCSC(C)(C)C,inactive
18,CNC(=O)Oc1ccc(N(C)C)c(C)c1,inactive
19,COC(=O)c1ccccc1CS(=O)(=O)NC(=O)Nc1nc(OC)cc(OC)n1,inactive
20,CCOP(=S)(OCC)Oc1cnc2ccccc2n1,inactive
21,CCOP(=S)(S)OCC,inactive
22,CCCCN(CC)C(=O)SCCC,inactive
23,C/C=C(\C)C(=O)O[C@H]1C[C@@H](OC(C)=O)[C@@]2(C(=O)OC)CO[C@H]3[C@@H](O)[C@@](C)([C@]45O[C@@]4(C)[C@H]4C[C@@H]5O[C@@H]5OC=C[C@@]54O)[C@H]4[C@]1(CO[C@]4(O)C(=O)OC)[C@@H]32,inactive
24,C=CC1(C)OC(=O)N(c2cc(Cl)cc(Cl)c2)C1=O (centres undefined),inactive

# Target: Peroxisome proliferator-activated receptor gamma (Homo sapiens) (UniProt P37231)
# Assay: qHTS assay for small molecule antagonists of peroxisome proliferator-activated receptor gamma signaling (AID 588537; active = well fitted inhibition curve with a large enough effect in the signal ratio, with a control signal flat, not every such curve was filed as active; the % refers to the signal ratio;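 note: reporter cells co-stimulated with 50 nM rosiglitazone agonist during compound treatment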)
# Settings: HEK293 PPARg-UAS-bla, beta-lactamase ratio, antagonist mode; series mostly up to 76.8 µM
# How it was run: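 Step one: plate 3000 HEK293 UAS-bla cells per well in medium with 1% stripped serum and hold 6-6.5 h at 37 C. Step two: add compound and 50 nM agonist for 16 h. Step three: CCF4 loading, fluorescence read.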
row,SMILES,Potency
1,C/C(=N\NC(=O)Nc1cc(F)cc(F)c1)c1ncccc1C(=O)O,inactive
2,CCCC1COC(Cn2cncn2)(c2ccc(Cl)cc2Cl)O1 (centres undefined),inactive
3,O=S(=O)(c1ccc(O)cc1)c1ccc(O)cc1,inactive
4,CCOP(=O)(O)C(N)=O,inactive
5,CCOP(=S)(OCC)SCC(=O)NC(C)C,inactive
6,CCOP(=O)(SC(C)CC)SC(C)CC (centres undefined),inactive
7,C/C(=N\C(N)=O)N(C)Cc1ccc(Cl)nc1,inactive
8,O=S1OC[C@@H]2[C@H](CO1)[C@@]1(Cl)C(Cl)=C(Cl)[C@]2(Cl)C1(Cl)Cl (some centres undefined),inactive
9,CCOC1Oc2ccc(OS(C)(=O)=O)cc2C1(C)C (centres undefined),inactive
10,CCCCC(CC)C(=O)Cl (centres undefined),inactive
11,CCNc1nc(NC(C)(C)C)nc(SC)n1,inactive
12,CCOP(=O)(OCC)SCSCC,inactive
13,CNC(=O)Oc1ccc(N(C)C)c(C)c1,inactive
14,COC(=O)c1ccccc1CS(=O)(=O)NC(=O)Nc1nc(OC)cc(OC)n1,inactive
15,Cc1cc(Cl)ccc1OCC(=O)O,inactive
16,CCOP(=S)(OCC)Oc1cnc2ccccc2n1,inactive
17,CCOP(=S)(S)OCC,inactive
18,CCCCN(CC)C(=O)SCCC,inactive
19,C=CC1(C)OC(=O)N(c2cc(Cl)cc(Cl)c2)C1=O (centres undefined),inactive
